Source: PubChem BioAssay (several laboratories)
Hits are enriched below; roughly 1.2% of the tested compounds scored in any of these assays.
PriA SSB inh = blocks PriA binding to SSB C-terminal tail; AlphaScreen SSBct-PriA binding, biotinylated peptide; inhibition, % at 33 µM; 430,000 compounds, 0.6% hits; AID 1272365; in the data active = inhibition mostly above about 37%, no sharp cut-off; inactive = mostly below about 20%
Rv3671c inh = inhibitors of M. tuberculosis serine protease Rv3671c; 320,000 compounds, 0.048% hits; inhibition, % at 5.96 µM; P9WHR9; in the data active = inhibition above about 38%;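 note: extracellular domain of Rv3671c used as enzyme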
PrP UTR inh = inhibition of PrP 5' UTR reporter expression | cell-based PrP 5' UTR mRNA reporter, plate reader | inhibition, % (no concentration beside the values) | 340,000 compounds, 0.35% hits | AID 488862; in the data active = inhibition above about 52%
PrPC TRFRET = reduces human prion protein on the cell surface | P04156 | cell surface PrPC, TR-FRET read-out | inhibition, % at 13.8 µM | 370,000 compounds, 0.43% hits | AID 720596; in the data active = inhibition above about 24%
FadD28 binding = inhibitors of Mycobacterium tuberculosis FadD28 bisubstrate binding. FadD28 bisubstrate probe binding, fluorescence polarization. inhibition, % at 12.5 µM. 360,000 compounds, 0.22% hits. AID 588549; in the data active = inhibition above about 8.5%, passing the limit was not always enough
UGM FP inh = Mtb UDP-galactopyranose mutase inhibition; 320,000 compounds, 0.06% hits; inhibition, % at 10 µM; purified UGM, fluorescence polarization probe displacement; P9WIQ1; in the data active = inhibition above about 10%, passing the limit was not always enough
Target sequence (P9WIQ1 whole entry, looked up): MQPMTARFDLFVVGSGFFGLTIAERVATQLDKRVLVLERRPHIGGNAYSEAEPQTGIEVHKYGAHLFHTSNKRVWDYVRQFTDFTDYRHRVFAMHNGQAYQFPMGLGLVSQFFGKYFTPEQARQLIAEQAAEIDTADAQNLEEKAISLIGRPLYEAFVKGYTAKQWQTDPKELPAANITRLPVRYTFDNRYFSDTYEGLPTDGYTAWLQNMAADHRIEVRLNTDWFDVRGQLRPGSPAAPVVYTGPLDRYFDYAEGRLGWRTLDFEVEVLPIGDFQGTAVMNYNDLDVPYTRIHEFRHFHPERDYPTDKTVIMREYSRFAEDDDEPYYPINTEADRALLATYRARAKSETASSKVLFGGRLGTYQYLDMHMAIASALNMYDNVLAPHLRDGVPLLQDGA
Numbers stand for hits; 0 = inactive; ? = inconclusive; - = no result given; ! = repeats disagree.

SMILES	PriA SSB inh	Rv3671c inh	PrP UTR inh	PrPC TRFRET	FadD28 binding	UGM FP inh
O=C1NC(=S)S/C1=C\c1ccc(SCc2ccco2)o1	0	0	0	-	45	0
CCc1nc(SCC(=O)NCC2CCCO2)c2c3c(sc2n1)CCC3 (centres undefined)	0	-	-	-	-	-
C=C1CCN(c2ccc(C(=O)NCc3ccccc3)cc2[N+](=O)[O-])CC1	0	0	0	0	0	0
O=S(=O)(O)c1cc(O)c(N=Nc2ccc(O)cc2O)c2ccccc12	87	-	0	0	0	-
CC(C)Sc1ccc(NC(=O)C2CC2)nn1	0	-	-	-	-	-
Cc1cc(OC2CN(C(=O)CNC(=O)OCc3ccccc3)C2)cc(=O)o1	0	-	-	-	-	-
CC(C)NC(=O)Cn1c(-c2ccncc2)nc2ccccc21	0	-	-	-	-	-
CCCCC(Sc1ccc2nnc(-c3ccccn3)n2n1)C(=O)O (centres undefined)	94	-	-	-	-	-
O=C(Cn1nc(C(=O)N2CCOCC2)cc1C1CC1)NCc1ccc2c(c1)OCO2	0	-	-	-	-	-
COc1ccc(-c2c(C#Cc3ccc(N(C)C)cc3)c3ccccc3n2C)cc1	78	0	0	0	0	0
Cc1ccccc1OCCNc1cc(N2CCN(CCO)CC2)ccc1[N+](=O)[O-]	42	0	0	0	0	0
O=C(O)c1cc2c(cn1)[nH]c1ccccc12	80	0	-	0	0	0
CCc1cccc2sc(N(CCCn3ccnc3)C(=O)c3cccc(OC)c3OC)nc12	42	-	-	-	-	-
CCCC[N+]12C3C[C@H](C4[C@H](O)[C@]5(C[C@@H]41)c1ccccc1N(C)[C@@H]35)[C@H](CC)[C@H]2O (some centres undefined)	49.4	0	0	0	0	0
Cc1ccc(NC(=O)Nn2cnnc2)cc1	0	-	0	0	0	0
O=C(NN=Cc1cn(Cc2cccc(F)c2)c2ccccc12)c1cc(O)cc(O)c1	0	-	-	-	-	-
CCc1ccccc1NC(=O)c1cc2c(cc1Br)OCCO2	0	-	-	-	-	-
Cc1cccc(C(=O)Nc2sc(-c3ccccc3)cc2C(=O)O)c1	0	0	0	0	24	0
C[C@@H](C(=O)Nc1nc(-c2ccccn2)cs1)N1C(=O)C2CCCCC2C1=O (some centres undefined)	81	0	0	0	0	0
Cc1ccc(/C=C2\SC(=S)N(/N=C/c3cc([N+](=O)[O-])ccc3O)C2=O)o1	-	0	0	-	26.2	0
Cc1cc2cc(CNC(=O)Nc3ccccc3)ccc2[nH]1	44!	0	0	0	0	0
O=C(Cc1csc(Nc2cccc(Cl)c2)n1)Nc1ccc2c(c1)OCCO2	20	-	-	-	-	-
CCCN(CCC)S(=O)(=O)c1ccc(C(=O)NCc2n[nH]c(=S)n2-c2ccc(Cl)c(Cl)c2)cc1	45!	0	0	0	0	0
Cc1ccc(NC(=O)c2cccc(C(=O)Nc3ccc(C)cc3C(=O)O)c2)c(C(=O)O)c1	0	0	0	0	0	13
COC(CNC(=O)c1ccc(N2CCc3ccccc32)c([N+](=O)[O-])c1)OC	47.8	0	0	0	0	0
SMILES	PriA SSB inh	Rv3671c inh	PrP UTR inh	PrPC TRFRET	FadD28 binding	UGM FP inh
COc1ccccc1NC(=O)NCCc1ccc2c(c1)CCCN2C	56	-	-	-	-	-
O=[N+]([O-])c1ccc(NS(=O)(=O)Cc2ccccc2F)cc1	0	-	-	-	-	-
COCCn1c(SCC(=O)Nc2cccc(F)c2)nc2c([nH]c3ccccc32)c1=O	0	0	0	0	0	0
O=C1NC(=S)S/C1=C\c1ccc(SCc2ccccc2)o1	0	0	0	0	18	0
Nc1cccc(N2C(=O)c3cccc4c(N)ccc(c34)C2=O)c1	0	0	0	0	0	29
O=C(CSCC(=O)Nc1ccccc1)N/N=C/c1c(O)ccc2ccccc12	-	0	0	0	0	0
Cc1cccc(NC(=O)CN2C(=O)N/C(=C/c3ccc(C)s3)C2=O)c1	0	0	0	0	?	0
Cc1ccc(NC(=O)NCCn2ccnc2-c2ncccn2)cc1C	97	-	-	-	-	-
Cc1cccc2cc(C#N)c(SCC(=O)NNC(=O)Cc3ccccc3)nc12	0	0	0	0	0	0
COc1ccc(NC(=O)CCNS(=O)(=O)c2ccc(C)c(N(C)S(C)(=O)=O)c2C)cc1	0	-	-	-	-	-
Cc1nn(C)c(C)c1C(=O)NCC(C)(O)c1cc2ccccc2o1 (centres undefined)	0	-	-	-	-	-
COc1ccccc1CNC(=O)CSc1nc(=O)n(Cc2cccnc2)c2c1CCC2	0	-	-	-	-	-
CC(C)n1c(O)c(N=Nc2ccc(Cl)c(C(=O)O)c2)c2ccccc21	0	0	0	0	11	0
COC[C@@](C)(O)CNC(=O)c1cc2ccc(OC)cc2[nH]1	0	-	-	-	-	-
Cn1c(-c2ccc(Br)cc2)cnc1SCc1ccccc1	67	-	-	-	-	-
CC(C)COP(=O)(OCC(C)C)C(O)c1ccc(Br)cc1 (centres undefined)	0	-	-	-	-	-
Cc1[nH]c2ccccc2c1C(c1ccc2c(c1)OCO2)N1CCOCC1 (centres undefined)	0	-	-	-	-	-
Cc1cc2cc(CNC(=S)Nc3ccc(OC(F)(F)F)cc3)ccc2[nH]1	58	0	0	0	0	0
CCC(C)c1ccccc1OCC(=O)Nc1ccc(S(N)(=O)=O)cc1 (centres undefined)	0	-	-	-	-	-
CCCCOCCCn1c(NS(=O)(=O)c2ccc(F)cc2)c(S(=O)(=O)c2ccc(C)cc2)c2nc3ccccc3nc21	67	-	-	-	-	-
O=C(Nc1nnc(Cc2cccs2)o1)c1ccc(Cl)s1	35	-	-	-	-	-
COCCN1CCCc2ccc(NS(=O)(=O)Cc3ccc(Cl)cc3)cc21	0	-	-	-	-	-
O=C(Sc1cccc2cccnc12)c1ccc(F)cc1	-	-	-	28	-	-
O=C(NC(=S)Nc1cc([N+](=O)[O-])ccc1O)c1ccc2c(c1)OCO2	0	0	0	0	13	0
Cc1cc(C)cc(OCCNC(=O)c2c[nH]c(=O)n(C)c2=O)c1	0	-	-	-	-	-
SMILES	PriA SSB inh	Rv3671c inh	PrP UTR inh	PrPC TRFRET	FadD28 binding	UGM FP inh
Cc1ccc(N2NC(=O)/C(=C/c3ccc(-c4ccc(Cl)c(C(=O)O)c4)o3)C2=O)cc1	0	0	0	0	0	0
COc1ccc(N/N=C(/C(N)=O)C2=NC(C)(C)Cc3ccccc32)cc1	-	0	0	0	0	0
O=C(CN1C(=O)C2CCCCC2C1=O)Nc1nc(-c2ccccn2)cs1 (centres undefined)	81	0	0	0	0	0
CN(c1ccccc1)S(=O)(=O)c1c(-c2cccc(F)c2)csc1C(=O)NCc1ccc(F)cc1	0	-	-	-	-	-
COc1ccc(C)cc1NC(=O)CS(=O)c1ncc(-c2ccccc2)n1C (centres undefined)	79	-	-	-	-	-
O=C(CSc1nnc2ccc(-c3ccccc3)nn12)Nc1cccc(C(F)(F)F)c1	0	-	-	-	-	-
Cc1ccc(NN=C(C#N)C(N)=S)cc1C	0	-	-	-	-	-
O=C(Nc1ccccc1)Nc1nc(C(=O)O)cs1	63	-	-	-	-	-
Cc1ncc(C(O)c2ccc(N(C)C)cc2)n1Cc1ccccc1 (centres undefined)	-	-	-	0	0	-
CSc1cccc2cccnc12	75	-	-	-	-	-
CC1=NCCN1S(=O)(=O)c1cc([N+](=O)[O-])ccc1Cl	35!	0	0	0	0	0
CN(C)c1ccc(-c2cc(O)c3ncccc3c2)cc1	0	0	0	0	0	0
Cc1cc(Cl)cc2sc(N(Cc3cccnc3)C(=O)Cc3cccc4ccccc34)nc12	0	-	-	-	-	-
O=C(Nc1nc(-c2ccccn2)cs1)c1ccccc1Cl	100	-	-	-	-	-
O=c1c2ccccc2c2ccccc2c(=O)n1-c1cccc2ccccc12	0	-	-	-	-	-
COc1ccccc1C=C1SC(=S)NC1=O	0	-	0	0	0	-
O=C(C1CC=CCC1)N(Cc1ccsc1)Cc1ccco1 (centres undefined)	0	-	-	-	-	-
